# Test results reported in PubChem BioAssay (NCI).
# Compounds without any hit were thinned out: in the full panel of roughly 83,000, 20% have a hit.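 Cells were grown in 96-well plates and exposed to the test compound at a single concentration for 48 hours; results are reported as percent growth, with values below 10 considered active.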 Values without a mark were called inactive. The source made the active and inactive calls.
# Legend:
# Test in all cases: NCI-60 one-dose screen, 48 h (100 = growth as untreated, 0 = no growth, -100 = all killed)
# Conditions in all cases: 10 µM unless noted
# SK-MEL-2 melanoma = system: SK-MEL-2 melanoma
# EKVX NSCLC = system: EKVX NSCLC
# SN12C renal = system: SN12C renal
# UO-31 renal = system: UO-31 renal
# TK-10 renal = system: TK-10 renal
# ACHN renal = system: ACHN renal
# CAKI-1 renal = system: CAKI-1 renal
# A498 renal = system: A498 renal
# CCRF-CEM leukemia = system: CCRF-CEM leukemia
# MOLT-4 leukemia = system: MOLT-4 leukemia
# SR leukemia = system: SR leukemia
# RPMI-8226 leukemia = system: RPMI-8226 leukemia
# OVCAR-8 ovarian = system: OVCAR-8 ovarian
# OVCAR-5 ovarian = system: OVCAR-5 ovarian
# OVCAR-4 ovarian = system: OVCAR-4 ovarian
# SK-OV-3 ovarian = system: SK-OV-3 ovarian
# OVCAR-3 ovarian = system: OVCAR-3 ovarian
# HS 578T breast = system: HS 578T breast
# NCI/ADR-RES ovarian = system: NCI/ADR-RES ovarian
# IGROV1 ovarian = system: IGROV1 ovarian
Compound,growth (SK-MEL-2 melanoma),growth (EKVX NSCLC),growth (SN12C renal),growth (UO-31 renal),growth (TK-10 renal),growth (ACHN renal),growth (CAKI-1 renal),growth (A498 renal),growth (CCRF-CEM leukemia),growth (MOLT-4 leukemia),growth (SR leukemia),growth (RPMI-8226 leukemia),growth (OVCAR-8 ovarian),growth (OVCAR-5 ovarian),growth (OVCAR-4 ovarian),growth (SK-OV-3 ovarian),growth (OVCAR-3 ovarian),growth (HS 578T breast),growth (NCI/ADR-RES ovarian),growth (IGROV1 ovarian)
N=C(N)N=Nc1ccc(O)cc1,105% [100 µM],96% [100 µM],104% [100 µM],81.9% [100 µM],124% [100 µM],20.8% [100 µM],53.4% [100 µM],126% [100 µM],91.2% [100 µM],88.4% [100 µM],35.6% [100 µM],65.7% [100 µM],36.7% [100 µM],116% [100 µM],68.9% [100 µM],106% [100 µM],68.3% [100 µM],60% [100 µM],36.8% [100 µM],–
Cc1nn(-c2ccc(Cl)cc2)c(=O)n1CCn1cnc2ccccc21,109%,102%,105%,90.8%,108%,109%,95.8%,95.6%,106%,100%,104%,104%,112%,99.9%,118%,113%,111%,100%,103%,–
COc1cccc(-c2nn(-c3ccccc3)cc2-c2ccnc(NCCCO)c2)c1,-0.25% (active),67.6%,34.3%,48.9%,63.1%,55.6%,43%,15.1%,11.8%,25.1%,5.71% (active),28.3%,46%,–,55.1%,45%,25.9%,35.7%,7.32% (active),58.8%
O=C1c2cccc3cccc(c23)C(=O)N1CC#Cc1ccc2c3c(cccc13)C(=O)N(CCN1CCNCC1)C2=O,113%,104%,97.2%,97.7%,141%,74.4%,82.4%,112%,7.71% (active),6.74% (active),2.23% (active),8.66% (active),93.9%,–,85.3%,132%,106%,106%,102%,91.4%
c1csc(-c2nc(-c3cc4ccccc4c(N4CCOCC4)n3)cs2)c1,47.4%,87.9%,92.4%,71.3%,123%,85.2%,84.5%,86.2%,107%,92.1%,97.7%,106%,102%,–,110%,99.5%,111%,99.9%,94.2%,86.3%
Cn1cc(-c2nc(-c3c[nH]c4ncccc34)cs2)c2cc(F)ccc21,28.3%,14.5%,51.3%,29.4%,23.2%,24.1%,12.8%,42.3%,25.8%,23.9%,13.7%,36.4%,51.4%,21.4%,–,55.9%,21%,66.8%,8.92% (active),–
CC(=O)O[C@H]1CC[C@@]2(C)[C@@H](CC[C@@H]3[C@@H]2CC(=O)[C@@]2(C)[C@H]3C[C@@H](C3CCCC3=O)[C@@H]2C(C)=O)C1 (stereo partly drawn),111%,116%,84.4%,88.3%,106%,107%,114%,97.1%,92.9%,86.1%,87.9%,91.2%,98.9%,107%,–,107%,115%,108%,104%,98.1%
C[Si](C)(C)Cc1ccccc1,163%,110%,108%,95.9%,122%,106%,98.5%,164%,-49.7% (active),118%,143%,71.6%,107%,–,113%,112%,127%,120%,105%,125%
O=C(N/N=C\c1ccccc1O)C1CC1,103%,109%,93.6%,71%,118%,108%,115%,113%,83.7%,101%,104%,107%,93.5%,117%,–,101%,102%,115%,92.8%,95%
CC1=CC(=O)N(c2cccc3c(N4C(=O)C=C(C)C4=O)cccc23)C1=O,87.5%,108%,93.3%,33.3%,35.3%,1.27% (active),10.9%,124%,11.2%,4.75% (active),-21.1% (active),21.5%,80.3%,109%,–,108%,-16.2% (active),110%,78.3%,76.3%
CC(=O)Oc1ccccc1C(=O)/C=C/c1cccc([N+](=O)[O-])c1,96.2%,75.6%,78.9%,-28.1% (active),134%,75.3%,67.6%,92.6%,5.04% (active),50.8%,-30.8% (active),-17.4% (active),77.7%,110%,–,102%,66.4%,71.2%,74.3%,37.3%
CCNCCCn1c2c(c3ccc([N+](=O)[O-])cc3c1=O)C(=O)c1cc(OC)cnc1-2,-27.8% (active),8.7% (active),1.09% (active),-85.1% (active),-27.6% (active),-61.1% (active),-58.5% (active),-89.2% (active),3.93% (active),-4.26% (active),0% (active),-22% (active),-37% (active),12.3%,10.4%,–,-33.1% (active),8.88% (active),-40.2% (active),-24.1% (active)
Cn1cc(-c2nc(-c3c[nH]c4ncccc34)cs2)c2ccccc21,87%,22.7%,90%,62.4%,56.9%,88.9%,79.1%,81.5%,75.5%,77.8%,40%,64%,101%,49.1%,–,95.5%,77.7%,103%,74.4%,51%
O=[N+]([O-])c1ccc(N/N=C(\C(=N/Nc2ccc([N+](=O)[O-])cc2[N+](=O)[O-])c2ccccc2)c2ccccc2)c([N+](=O)[O-])c1,95.9%,108%,97.5%,86.4%,-1.75% (active),95.7%,81.1%,103%,58.4%,92.2%,-1.67% (active),93.3%,87.6%,–,5.4% (active),106%,84%,74.4%,90.4%,92.3%
CC(CNc1nc(Nc2ccc(Cl)c(Cl)c2)nc(C(Cl)(Cl)Cl)n1)N(C)C (stereo not drawn),-92.1% (active),18.5%,16.2%,-3.58% (active),-61.7% (active),6.79% (active),-19.1% (active),22.8%,-3.41% (active),-49.4% (active),-42.6% (active),-12.5% (active),-50.8% (active),33.7%,–,25.9%,-67.8% (active),-20.8% (active),-23.6% (active),-5.99% (active)
N#CC1C(=N)Cc2ccccc2-c2ccccc21 (stereo not drawn),31.1%,67.1%,54.2%,53.8%,78.1%,75%,29%,55.3%,62.6%,25.8%,26.7%,52.3%,63.1%,88.3%,–,66.7%,41.6%,36.5%,1.44% (active),45.7%
